Ecoli rRNA inh: inhibits bacterial ribosomal RNA function over humanized ribosomes; E. coli WT GFP vs humanized-ribosome RFP mutants, fluorescence, 24 h; stronger effect = lower value; DMSO median 0, no signal -100; GFP signal change (wild-type ribosome), % (test concentration not listed); 1.6% of 350,000 active; AID 720706;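 active means significant combined selectivity score with lowered wild-type GFP, culture density cut under 30%, mutant RFP and density less affected; inactive means any of these conditions unmet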
SIRT5 inh: inhibitors of human sirtuin-5 desuccinylase; Q9NXA8; Purified SirT5, succinyl-peptide AMC, trypsin-coupled fluorescence; inhibition, % at 15 µM; 1.1% of 330,000 active; in the data active means inhibition above about 15%; inconclusive means no clear call, values can overlap the other calls
Target sequence (Q9NXA8 whole entry, looked up): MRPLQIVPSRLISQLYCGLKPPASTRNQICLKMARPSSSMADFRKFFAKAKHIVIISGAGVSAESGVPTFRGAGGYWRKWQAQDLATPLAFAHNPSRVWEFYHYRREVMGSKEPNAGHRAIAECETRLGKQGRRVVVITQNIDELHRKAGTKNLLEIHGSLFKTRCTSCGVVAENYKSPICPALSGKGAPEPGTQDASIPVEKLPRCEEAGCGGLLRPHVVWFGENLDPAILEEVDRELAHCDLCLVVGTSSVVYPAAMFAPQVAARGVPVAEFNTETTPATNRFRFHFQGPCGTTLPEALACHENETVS
PGC1a acetyl inh: PGC1a acetylation modulation, inhibitor mode. U2OS PGC1a acetylation, AlphaScreen anti-acetyl-lysine; with virally co-expressed GCN5 acetyltransferase. inhibition, % at 15.6 µM. 0.17% of 350,000 active. AID 651687;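 active means every replicate shows inhibition of at least 40%; inconclusive means mean inhibition at least 40% but some replicate below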;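 further: 0% = neutral control wells and 100% = positive control wells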
LGR2 inh: blocks bursicon-induced cAMP signaling via Drosophila LGR2; HEK293 LGR2, CRE-luciferase, bursicon-stimulated, 4 h; inhibition, % at 9.99 µM; 0.35% of 380,000 active; AID 720647;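 active means drop in luminescence signal, shown as inhibition above about 50% in the replicate tests, limit read from the data, passing the limit was not always enough; inconclusive means probably only some replicates passing the limit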;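 further: agonist challenge used bursicon conditioned medium at about half maximal strength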
PAX8 reporter: PAX8 transcriptional activity inhibition; RMG-I TPO-luciferase reporter, SteadyGlo, 24 h; inhibition, % at 12.6 µM; 1.2% of 360,000 active; AID 652154;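 active means mean replicate inhibition at least 60% with every replicate also reaching 60%; inconclusive means only one of the two criteria is met; inactive means mean below 60% and not all replicates reaching 60%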;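 further: luciferase light reporting Pax8 driven TPO promoter activity; plate controls were median of neutral control wells for no effect and mitoxantrone controls for full effect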
EWS-Fli block: blocks EWS/Fli oncoprotein-driven transcription | 0.67% of 350,000 active | inhibition, % at 12.6 µM | A673 NR0B1-luciferase reporter, viability-normalised;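 active means mean inhibition of at least 50% after viability correction, with every replicate also passing that limit; inconclusive means mean reaches 50% but only one of two replicates passes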;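 further: firefly luciferase signal divided by Alamar Blue viability fluorescence both relative to DMSO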
An asterisk follows results filed as active; ? = inconclusive; . = no result shown; ! = not confirmed by another sample. A selection: hits, their analogues and other compounds. The true share with any hit is near 3.4%.

SMILES | Ecoli rRNA inh | SIRT5 inh | PGC1a acetyl inh | LGR2 inh | PAX8 reporter | EWS-Fli block
C[C@@H]1CCCCO[C@@H](CN(C)Cc2ccc(C(=O)O)cc2)[C@H](C)CN([C@@H](C)CO)C(=O)c2cc(NS(=O)(=O)c3cn(C)cn3)ccc2O1 | 5 | . | 11 | 17 | 12 | -7
CO[C@H]1CN(C)C(=O)c2ccc(NS(C)(=O)=O)cc2OC[C@H](C)N(Cc2nccs2)C[C@@H]1C | -4 | 0 | 6 | 0 | 5 | 0
Cc1ccc(C(=O)N(C)CC(=O)Nc2ccc(Cl)c(C(F)(F)F)c2)cc1S(=O)(=O)N1CCCCC1 | -5 | 19* | -10 | 23 | 24 | 48
O=C(/C=C1\OCc2ccccc21)OCc1ccccc1 | 5 | 15* | . | -58 | -244 | -68
COc1ccccc1N(CN1C(=O)c2ccccc2C1=O)C(=O)c1cccc(C)c1 | -30* | -1 | . | 13 | -7 | -8
O=C(c1ccc(Cl)cc1)C(CN1CCCC1)c1ccccc1 (stereo not drawn) | -9 | 0 | . | 14 | 48 | 65*
O=C(NC(=S)Nc1ccc(Br)c(Cl)c1)C1CC1 | -27* | 0 | . | -1 | -34 | 6
COC(=O)C(c1ccccc1)C1(O)CC(C)N(C)CC1C (stereo not drawn) | 17 | 26* | -3 | 8 | -9 | -6
CC(=O)N1CCC(=NNc2nc3ccccc3[nH]2)CC1 | -18* | -1 | -3 | 0 | 32 | -4
O=c1c2ccccc2nc2c3ccccc3c(NCc3ccccn3)nn12 | -24 | 112* | . | -11 | 6 | -10
CCNC(=O)C[C@@H]1CC[C@@H]2[C@H](COc3ccc(NC(=O)Nc4ccc(C)cc4)cc3C(=O)N2C)O1 | 1 | -6 | -7 | -3 | -3 | -20
COc1cc(NC(=O)c2cc(-c3ccccc3Cl)on2)cc(OC)c1OC | -12 | 0 | 2 | 13 | 9 | 62*
COc1ccc(-c2csc(CCn3nc(C)cc3C)n2)cc1 | -21* | -1 | . | -6 | -51 | -52
CN1C(=O)c2cc(NC(=O)c3ccc(F)c(F)c3)ccc2OC[C@H]2O[C@H](CC(=O)N[C@H]3CCN(Cc4ccccc4)C3)CC[C@@H]21 | -1 | 1 | . | -6 | 23 | 2
Nc1cccn2c(-c3ccc(Cl)cc3)cnc12 | -6 | 3 | 5 | -130 | -182 | -72
O=C(NC[C@@H]1CC[C@@H]2[C@@H](CN2S(=O)(=O)c2ccccc2[N+](=O)[O-])O1)C1CCOCC1 | . | -3 | 4 | . | . | -4
C[C@H]1CN([C@@H](C)CO)C(=O)Cc2cc(NC(=O)Nc3ccc(C(F)(F)F)cc3)ccc2O[C@H]1CN(C)C(=O)NC1CCCCC1 | . | 1 | 7 | . | 78* | -1
CN(C)C(=O)[C@@H]1[C@@H](CO)[C@@H]2Cn3c(ccc(-c4cccnc4)c3=O)[C@@H]2N1Cc1ccccc1F | 1 | 9 | -5 | 8 | -19 | -2
CCCS(=O)(=O)NC(=O)C1(C)CCN(C(=O)c2cccs2)C1 (stereo not drawn) | 8 | 20* | 40 | 2 | -1 | -6
N=c1c2c(-c3ccccc3)c(-c3ccccc3)n(Cc3ccco3)c2ncn1Cc1ccco1 | . | . | -27 | . | . | .
COc1ccc(NC(=S)NNC(=S)Nc2cccc(C(F)(F)F)c2)cc1 | -24* | 1 | -28 | -14 | -7 | -7
O=C1OC[C@H]2CCCN2C(=O)[C@@H](CC(=O)N(CCO)Cc2ccccc2)C/C=C\C[C@H]1Cc1ccc(F)cc1 | -10 | 0 | 0 | 4 | 16 | 7
COc1ccc(S(=O)(=O)N(C)C[C@@H]2Oc3c(NC(=O)c4ccncc4)cccc3C(=O)N([C@@H](C)CO)C[C@@H]2C)cc1 | -1 | -2 | -3 | 7 | . | -8
CN(C)C(=O)c1cccc(-c2ccccc2[C@H]2[C@@H](C#N)N(C(=O)C3CC3)[C@@H]2CO)c1 | 3 | 29* | 2 | -2 | -23 | -4
C[C@H](CO)N1C[C@H](C)[C@H](CN(C)Cc2ccncc2)Oc2cc(C#CC3CC3)ccc2S1(=O)=O | -1 | -1 | 1 | -13 | . | 15
SMILES | Ecoli rRNA inh | SIRT5 inh | PGC1a acetyl inh | LGR2 inh | PAX8 reporter | EWS-Fli block
O=C1N(c2ccccc2)C[C@@H]2C[C@@H](c3cccs3)N3CCC[C@@]123 | 9 | -1 | -6 | ? | 75* | 2
Cc1ccc(C)c(CN2CCC(n3nccc3NC(=O)CCCc3ccccc3)CC2)c1 | -27* | 3 | . | 4 | 2 | .
CC(=O)N1CC2(C1)[C@H](c1ccc(-c3cccc(F)c3)cc1)[C@@H](CO)N2CC1CCOCC1 | -4 | 3 | -4 | 8 | 11 | -1
C[C@@H]1CN([C@H](C)CO)C(=O)c2cc(Br)cnc2O[C@H]1CN(C)Cc1cccnc1 | 6 | 10 | -2 | -4 | -18 | -8
O=C(OC1CCOC1=O)c1cc(Cl)ccc1[N+](=O)[O-] (stereo not drawn) | 4 | 98* | 0 | 3 | -35 | 2
CS(=O)(=O)Nc1ccc2c(c1)[C@@H]1C[C@@H](CC(=O)NCc3ccc(Oc4ccccc4)cc3)O[C@@H](CO)[C@@H]1O2 | 6 | 1 | -15 | -28 | 84* | 55*
CCN(CC)C(=O)CSc1n[nH]c(=O)n1CCc1ccccc1 | 9 | 4 | -1 | -23 | 12 | -3
COc1ccc(OC)c(NC(=O)CSc2sc3c(O)cc(=O)[nH]c3c2C#N)c1 | 8 | 13 | 10 | 4 | 3 | 11
CC1(C)C2CCC(C2)C1(C)N=C1OC(CCl)CS1 (stereo not drawn) | -22* | -1 | 4 | -16 | 23 | 5
COc1ccc(NC(=O)N2CC(=O)N3[C@H](C2)[C@@H](c2ccc(-c4ccccc4)cc2)[C@@H]3CO)cc1 | -10 | 2 | 10 | 22 | -13 | 3
O=[N+]([O-])CC(c1ccc(F)cc1)c1c[nH]c2ccccc12 (stereo not drawn) | -8 | -3 | . | 22 | 43 | 55*
C=C(C)C(=O)N1CC2(CC(c3cccc(NC(=O)CCCCC)c3)=NO2)C[C@H]1C(N)=O (stereo partly drawn) | 6 | 23* | . | 15 | -10 | 0
Cc1c(CC(Cl)(Cl)Cl)c2c(n1O)CC(C)(C)CC2=O | -32* | -3 | 7 | 5 | 2 | -2
CC(C)NC(=O)N(C)C[C@@H]1Oc2ccc(N(C)C)cc2C(=O)N(C)C[C@H]1C | -2 | . | . | . | . | .
CCOC(=O)C1=C(C)NC(C)=C(C(=O)OCC)C1/C=C/c1ccccc1 | -38 | 3 | -19 | -10 | . | -12
CC(C)NC(=O)Nc1cccc2c1O[C@@H](CN(C)S(=O)(=O)c1cccs1)[C@H](C)CN([C@H](C)CO)C2=O | 2 | . | 3 | 8 | . | -5
CC(=O)N1[C@@H]2c3ccc(-c4ccccc4)c(=O)n3C[C@H]1[C@H](CO)[C@H]2C(=O)Nc1ccccc1 | -2 | -7 | . | -10 | . | 20
N#CC(C#N)=NNc1ccc2cn[nH]c2c1 | -11 | 1 | . | 82* | 8 | -2

Screens as filed in PubChem BioAssay.
